In PubChem BioAssay (NCI):
The panel holds about 79,000 compounds, 15% with a hit somewhere; the sample as a whole holds those more often. Values without a mark were called inactive. The source made the active and inactive calls. Rule as the data show it: active = growth inhibition above about 70%; inactive = the rest.

experiment: NCI Yeast Anticancer Drug Screen. Data for the sgs1 mgt1 strain (AID 161);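 also: 0% = growth of cultures given vehicle only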; conditions: S. cerevisiae sgs1 mgt1 strain, at 50.0 µM (retest, dose inferred, filed as 5.0), hits give high values
In short: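 Compounds are added to genetically altered yeast, and growth is compared with cultures given vehicle alone to give percent inhibition.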

Structure (SMILES)	growth inhibition
NC(=O)NC(=O)N/N=C/c1ccc([N+](=O)[O-])o1	27%
O=[N+]([O-])/C=C\c1csc2ccccc12	99% (active)
O=[N+]([O-])c1ccc2c(c1)CCc1ccccc1-2	75% (active)
CC1=C(C)CC2C(=O)C(C(O)CC(C)C)=CC(=O)C2C1 (stereo not drawn)	98% (active)
CCC(=O)OC1CCC(C2CCCCC2)CC1 (stereo not drawn)	5%
Cc1cc(C2C(O)C(c3cc(C)on3)C2(C)O)no1 (stereo not drawn)	5%
CC(C)C(Sc1nc(-c2ccccc2)c(-c2ccccc2)[nH]1)C(=O)NN (stereo not drawn)	94% (active)
C/C(=N\NC(=O)N/N=C(\C)c1ccccn1)c1ccccn1	24%
COC(=O)CCCCCCCCCCC(=O)O	4%
CCCCCCCCCCCCNC(=O)C[n+]1cccc(C(N)=O)c1	97% (active)
Nc1ccccc1N=Cc1ccccc1O	91% (active)
N#Cc1c(-c2ccc(Cl)cc2)c2c(n(C3OC(CO)C(O)C(O)C3O)c1=S)CCCC2 (stereo not drawn)	96% (active)
CC(C)(C)CC(C)(C)N[P+](NC(C)(C)CC(C)(C)C)(NC(C)(C)CC(C)(C)C)NC(C)(C)CC(C)(C)C	99% (active)
CC(=O)OC1C(OC(C)=O)C2C(C)CC3OC(=O)C(C)C3CC2(C)C1OC(C)=O (stereo not drawn)	69%
NNC(=O)c1ccc(N)cc1O	-3%
Nc1ccc2c(c1)C(=O)c1ccccc1-2	6%
Cc1cn(C(C#N)=C(C#N)C#N)c2ccccc12	32%
FC(F)(F)COP1(OCC(F)(F)F)=NP(OCC(F)(F)F)(OCC(F)(F)F)=NP(c2ccccc2)(c2ccccc2)=N1	-1%
